# Data taken from PubChem BioAssay (Tox21).
# Unmarked numbers belong to inactive results. Calls follow the shape of the full dose curve. Where a SMILES comes first, the peptide text is derived from it. [ ]: non-standard residue; d: D form. pGlu = O=C1CC[C@@H](C(=O)O)N1
# Biological target: Estrogen receptor (Homo sapiens) (UniProt P03372)
# Test: qHTS assay to identify small molecule agonists of the estrogen receptor alpha (ER-alpha) signaling pathway in the presence of an antagonist (AID 1259383); also: top concentration of the series differs between compounds; nearly all actives have a fitted effect of over 15% in size
# Settings: VM7Luc4E2 cells, ERE-luciferase, +ICI-182,780, 22 h; series mostly up to 92.4 µM; activation: at the top concentration
# Description: National Center for Advancing Translational Sciences [NCATS] NIH Chemical Genomics Center [NCGC] U.S. Environmental Protection Agency [EPA] National Institutes of Environmental Health Sciences [NIEHS] National Toxicology Program [NTP] Assay overview: Estrogen receptor (ER), a member of nuclear hormone receptor plays an important role in development, metabolic homeostasis and reproduction. Two subtypes of ER, ER-alpha and ER-beta, have similar expression patterns with some uniqueness in both types. Endocrine disrupting chemicals (EDCs) and their interactions with steroid hormone receptors like ER causes disruption of normal endocrine function. Therefore, it is important to understand the effect of environmental chemicals in ER signaling pathway. For identifying ER agonists, VM7Luc4E2 cell line has been used in the current assay. VM7Luc4E2 cell line (provided by Denison MS, University of California) endogenously expresses full-length ER-alpha and is stably transfected with a plasmid containing four estrogen responsive elements (ERE) upstream of a luciferase reporter gene. This current screening for measuring luciferase reporter gene activity using VM7Luc4E2 cells against Tox21 10K library collection is a confirmation study on agonist mode screening in presence of ER-antagonist (ICI-182,780) at 10.0nM final concentration.
# Assay Protocol Summary: VM7Luc4E2 cells were cultured in phenol red free assay medium containing 10% charcoal stripped FBS for 5 days prior to the assay. The cells were dispensed at 4,000 cells in 4uL of assay medium per well into white wall/solid-bottom 1536-well plates (Corning Life Sciences, Corning, NY) using a Multidrop Combi (Thermo Fisher Scientific Inc., Waltham, MA) dispenser. After the assay plates were incubated at 37C and 5% CO2 for 24hr, 1uL of 10.0nM (final concentration) ICI-182,780 or assay buffer was added using two separate tips of Flying Reagent Dispenser (FRD, Aurora Discovery, San Diego, CA). Then 23nL of compounds dissolved in DMSO at 15 concentrations and positive controls or DMSO only was transferred to the assay plates by a Pintool station (Wako, San Diego, CA). The assay plates were incubated at 37C and 5% CO2 for 22hr. For luciferase read, 4uL/well ONE-Glo reagent (Promega Corporation, Madison, WI) was added to each well using FRD and after 30min incubation at room temperature, luminescence signal was measured on ViewLux plate reader (PerkinElmer, Shelton, CT).
# % is scaled to controls: 0 for no effect and ±100 for the full control effect.
# Chain of Estrogen receptor (Homo sapiens) (P03372 whole entry, looked up): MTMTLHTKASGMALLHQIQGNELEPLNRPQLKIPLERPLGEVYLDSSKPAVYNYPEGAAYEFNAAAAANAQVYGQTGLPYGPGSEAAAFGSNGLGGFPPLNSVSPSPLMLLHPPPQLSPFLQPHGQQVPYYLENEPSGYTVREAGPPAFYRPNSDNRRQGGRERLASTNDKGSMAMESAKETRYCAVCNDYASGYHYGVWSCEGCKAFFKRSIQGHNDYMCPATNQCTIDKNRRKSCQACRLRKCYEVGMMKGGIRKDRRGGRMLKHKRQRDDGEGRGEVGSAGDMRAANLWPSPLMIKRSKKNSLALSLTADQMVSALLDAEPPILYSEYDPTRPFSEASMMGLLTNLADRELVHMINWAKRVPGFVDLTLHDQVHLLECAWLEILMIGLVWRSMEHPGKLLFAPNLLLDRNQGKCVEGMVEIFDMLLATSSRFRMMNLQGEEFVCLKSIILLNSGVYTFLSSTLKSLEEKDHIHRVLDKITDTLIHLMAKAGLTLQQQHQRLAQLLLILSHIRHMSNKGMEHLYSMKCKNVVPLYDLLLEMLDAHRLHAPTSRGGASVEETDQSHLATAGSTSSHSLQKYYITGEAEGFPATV
row,SMILES,activation
1,CC(=O)O[C@@]12CO[C@@H]1C[C@H](O)[C@@]1(C)C(=O)[C@H](O)C3=C(C)[C@@H](OC(=O)[C@H](O)[C@@H](NC(=O)OC(C)(C)C)c4ccccc4)C[C@@](O)([C@@H](OC(=O)c4ccccc4)[C@H]21)C3(C)C,-1.38% [at 42.5 µM]
2,OCCCCCO,1.49%
3,CC(=O)Oc1cccc(C)c1,-0.865% [at 42.5 µM]
4,CCCC(=O)O[C@]1(C(=O)CC)CC[C@H]2[C@@H]3CCC4=CC(=O)CC[C@]4(C)[C@H]3[C@@H](O)C[C@@]21C,-0.225% [at 42.5 µM]
5,CCOC(=O)CCC(=O)OCC,-2.4%
6,CC(C)(C)C(=O)c1ccccc1,-2.68%
7,O=C(O)CC(C(=O)O)S(=O)(=O)O (stereo not given),0.342%
8,CC[C@H]1OC(=O)[C@H](C)[C@@H](O[C@H]2C[C@@](C)(OC)[C@@H](O)[C@H](C)O2)[C@H](C)[C@@H](O[C@@H]2O[C@H](C)C[C@H](N(C)C)[C@H]2O)[C@](C)(OC)C[C@@H](C)C(=O)[C@H](C)[C@@H](O)[C@]1(C)O,-1.18%
9,CC1(C)OC[C@@H](COC(=O)CCc2ccc(OC[C@@H](O)CNCCNC(=O)N3CCOCC3)cc2)O1,1.01% [at 42.5 µM]
10,C=COC(=O)C(C)(CC)CCC(C)C (stereo not given),0.262%
11,COc1ccc2cc1Oc1cc3c(cc1OC)CC[N+](C)(C)[C@H]3Cc1ccc(cc1)Oc1c(OC)c(OC)cc3c1[C@@H](C2)[N+](C)(C)CC3,-0.862% [at 42.5 µM]
12,N[C@H](C(=O)O)[C@@H](O)c1ccc(O)c(O)c1,-1.15% [at 42.5 µM]
13,CCCO[Si](OCCC)(OCCC)OCCC,2.16%
14,Cc1ccc(C(=O)c2ccc(CC(=O)O)n2C)cc1,0.466% [at 42.5 µM]
15,[O-][n+]1cccc(CO)c1,0.132% [at 42.5 µM]
16,CC(C)=CCC/C(C)=C/C#N,0.43%
17,C1CCC2(CCCCO2)OC1,-1.35%
18,CNCC(O)c1ccc(O)c(O)c1 (stereo not given),-3.16% [at 42.5 µM]
19,CO/N=C(\C(=O)N[C@@H]1C(=O)N2C(C(=O)O)=C(CSc3nc(=O)c(O)nn3C)CS[C@H]12)c1csc(N)n1,-0.232% [at 42.5 µM]
20,Nc1ccn([C@@H]2O[C@H](CO)[C@@H](O)C2(F)F)c(=O)n1,-0.425% [at 42.5 µM]

row,SMILES,activation
1,CCCCOCCOC(=O)COc1cc(Cl)c(Cl)cc1Cl,0.431%
2,COCCOCC(OC)OC,0.107% [at 42.5 µM]
3,CCCCCCCCCCCCCCCCCCO,-0.781% [at 42.5 µM]
4,C=CC(=O)OCCCl,-2.04%
5,CCN(Cc1ccccc1)c1ccccc1,-0.259%
6,CCNC(=O)[C@@H]1CCCN1C(=O)[C@H](CCCN=C(N)N)NC(=O)[C@H](CC(C)C)NC(=O)CNC(=O)[C@H](Cc1ccc(O)cc1)NC(=O)[C@H](CO)NC(=O)[C@H](Cc1c[nH]c2ccccc12)NC(=O)[C@H](Cc1cnc[nH]1)NC(=O)[C@@H]1CCC(=O)N1 ([pGlu]HWSYGLRP-NHEt),-0.388% [at 42.5 µM]
7,CC(C)c1ccc2ncccc2c1,0.221%
8,CCC(C)(CCCC(C)C)OC(C)=O (stereo not given),0.261%
9,Cc1ccc(C(=O)Nc2ccc(S(=O)(=O)O)c3cc(S(=O)(=O)O)cc(S(=O)(=O)O)c23)cc1NC(=O)c1cccc(NC(=O)Nc2cccc(C(=O)Nc3cc(C(=O)Nc4ccc(S(=O)(=O)O)c5cc(S(=O)(=O)O)cc(S(=O)(=O)O)c45)ccc3C)c2)c1,-0.721% [at 42.5 µM]
10,CCCCCCC1CCC(=O)O1 (stereo not given),-0.448%
11,CC1OC1C1CCC2(C)OC2C1 (stereo not given),-0.959%
12,CN(C)C(=O)Oc1cccc([N+](C)(C)C)c1,0.246% [at 42.5 µM]
13,O=C(O)Cc1csc(-c2ccc(Cl)cc2)n1,0.684% [at 42.5 µM]
14,Cc1ccc(-c2ncc(Cl)cc2-c2ccc(S(C)(=O)=O)cc2)cn1,0.162% [at 42.5 µM]
15,CCC(C(=O)NC(=O)NC(C)=O)c1ccccc1 (stereo not given),-1.71% [at 42.5 µM]
16,CCCCCC(=O)OCCc1ccccc1,-0.152%
17,CN1CCC(=C2c3ccccc3CCc3cccnc32)CC1,-1.96% [at 42.5 µM]
18,CN(C)C(=O)Oc1ccc[n+](C)c1,0.333% [at 42.5 µM]
19,O=C(c1ccccc1O)c1ccccc1O,-0.0017%
20,O=S(=O)(O)c1cccc(S(=O)(=O)O)c1,0.436%
